Measurements published in PubChem BioAssay (NCI).
About 79,000 compounds went through this panel and 15% of them were active in at least one assay; those are over-represented in the sample as a whole. A number with no mark means an inactive call. Activity calls are given as the source filed them. Cut-off read from the data, not from the text of the source: active = growth inhibition above about 70%; inactive = the rest.

How the values were obtained:
[1] = NCI Yeast Anticancer Drug Screen. Data for the rad50 strain (AID 155);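 note: 0% = growth of vehicle-only cultures of the same strain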; settings: S. cerevisiae rad50 strain growth inhibition; at 50.0 µM; hits give high values
How it was run: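 Yeast carrying a defined DNA repair defect were exposed to test compounds, and growth was compared with vehicle-treated controls to give percent inhibition.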

[2] = NCI Yeast Anticancer Drug Screen. Data for the mec2-1 strain (AID 157); settings: S. cerevisiae mec2-1 strain, at 50.0 µM, hits give high values
How it was run: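 Using mec2-1 yeast: add compound, measure growth, express inhibition versus vehicle-treated cultures.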

[3] = NCI Yeast Anticancer Drug Screen. Data for the sgs1 mgt1 strain (AID 161);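 note: 0% = growth of cultures given vehicle only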; settings: S. cerevisiae sgs1 mgt1 strain, at 50.0 µM, hits give high values
How it was run: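 Compounds are added to genetically altered yeast, and growth is compared with cultures given vehicle alone to give percent inhibition.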

[4] = NCI Yeast Anticancer Drug Screen. Data for the cln2 rad14 strain (AID 165);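 note: 0% = growth equal to vehicle treated cultures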; settings: S. cerevisiae cln2 rad14 strain, at 50.0 µM, hits give high values
How it was run: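 Yeast strain cln2 rad14, bearing defects in cell cycle control and DNA repair, serves as the test system; values reflect growth inhibition compared with vehicle.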

[5] = NCI Yeast Anticancer Drug Screen. Data for the bub3 strain (AID 167); settings: S. cerevisiae bub3 mutant strain, at 50.0 µM, hits give high values
How it was run: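 Compounds were applied to a genetically altered yeast strain carrying a cell-cycle control defect. Growth inhibition was scored against vehicle-treated controls.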

[6] = NCI Yeast Anticancer Drug Screen. Data for the mlh1 rad18 strain (AID 175); settings: S. cerevisiae mlh1 rad18 strain growth inhibition; at 50.0 µM; hits give high values
How it was run: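 Steps: expose repair-defective yeast to compound; measure growth; express inhibition against vehicle-treated controls.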

O=C1C(c2ccccc2)C(c2ccccc2)C(c2ccccc2)C1c1ccccc1 (stereo unspecified)
growth inhibition [1]: 52%
growth inhibition [2]: 1.05%
growth inhibition [3]: 15.9%
growth inhibition [4]: 5.65%
growth inhibition [5]: -4.3%
growth inhibition [6]: 5.65%

CCCCCCC1(/C=C/c2ccc(Cl)c(Cl)c2)OCCCO1
growth inhibition [1]: 6.15%
growth inhibition [2]: 12.2%
growth inhibition [3]: 12.6%
growth inhibition [4]: -1.55%
growth inhibition [5]: 3.2%
growth inhibition [6]: 8.1%

COc1cc2c(cc1OC)C(CS(C)=O)Cc1cc(OC)c(OC)cc1N(C)CCC2 (stereo unspecified)
growth inhibition [1]: 10.5%
growth inhibition [2]: 19.4%
growth inhibition [3]: 14.2%
growth inhibition [4]: 10.6%
growth inhibition [5]: -1.55%
growth inhibition [6]: 29.9%

Cc1noc(-c2ccccc2)c1N=Nc1ccccc1
growth inhibition [1]: 11.6%
growth inhibition [2]: 12.1%
growth inhibition [3]: 28.1%
growth inhibition [4]: -34.2%
growth inhibition [5]: 45.1%
growth inhibition [6]: 28.5%

CCCCC(O)(CCCC)CC(C)(C)C
growth inhibition [1]: -3.3%
growth inhibition [2]: 1.6%
growth inhibition [3]: -9%
growth inhibition [4]: 18.7%
growth inhibition [5]: 2.65%
growth inhibition [6]: -1.35%

N#Cc1c(O)c(C=O)c(=O)n2c1[nH]c1ccccc12
growth inhibition [1]: -30.6%
growth inhibition [2]: -45.5%
growth inhibition [3]: -21.7%
growth inhibition [4]: -8.15%
growth inhibition [5]: 4.05%
growth inhibition [6]: -0.05%

O=S(Cc1cc2c(cc1Br)OCO2)c1ccccc1 (stereo unspecified)
growth inhibition [1]: -27%
growth inhibition [2]: -33.5%
growth inhibition [3]: -20%
growth inhibition [4]: -22.4%
growth inhibition [5]: -37.7%
growth inhibition [6]: -29.1%

O=C(NCSC1=NCCS1)NCSC1=NCCS1
growth inhibition [1]: -7.05%
growth inhibition [2]: -20.4%
growth inhibition [3]: 6.85%
growth inhibition [4]: 16.5%
growth inhibition [5]: 2.85%
growth inhibition [6]: -14.8%

CCOC(=Nc1cccc2ccccc12)Nc1cccc2ccccc12
growth inhibition [1]: -5.9%
growth inhibition [2]: -6.95%
growth inhibition [3]: -8.6%
growth inhibition [4]: -25.2%
growth inhibition [5]: -15.8%
growth inhibition [6]: -6.65%

C/C=C/c1ccc(O)c(OC)c1
growth inhibition [1]: 13.1%
growth inhibition [2]: -11.6%
growth inhibition [3]: 4.85%
growth inhibition [4]: -5.95%
growth inhibition [5]: -3.25%
growth inhibition [6]: -9.3%

Cc1ccc(SC(=O)Cc2ccc([N+](=O)[O-])cc2)cc1
growth inhibition [1]: 96.6% (active)
growth inhibition [2]: 98% (active)
growth inhibition [3]: 98.2% (active)
growth inhibition [4]: 88.3% (active)
growth inhibition [5]: 96.2% (active)
growth inhibition [6]: 96.8% (active)

COc1ccc(C(CC(C)(C)C)c2ccc(OC)cc2)cc1
growth inhibition [1]: -0.9%
growth inhibition [2]: -9%
growth inhibition [3]: 5.15%
growth inhibition [4]: -44.5%
growth inhibition [5]: -11.9%
growth inhibition [6]: -11.1%

Cc1cccc(C(C)(C)C)c1NC(=O)C(=O)C(C(=O)/C=C\c1ccccc1)C1OC(=O)c2ccccc21 (stereo unspecified)
growth inhibition [1]: 7.4%
growth inhibition [2]: -4.95%
growth inhibition [3]: 12.3%
growth inhibition [4]: 30.4%
growth inhibition [5]: 13.8%
growth inhibition [6]: 6.1%

COC1OC2COC(c3ccccc3)OC2C2C1N2C(=S)SC (stereo unspecified)
growth inhibition [1]: -4.05%
growth inhibition [2]: 1.7%
growth inhibition [3]: -2.7%
growth inhibition [4]: -17.6%
growth inhibition [5]: -0.75%
growth inhibition [6]: -0.55%

C=C(C)[C@@H]1CC[C@@H]2C(=CC[C@]3(C)C([C@H](C)CC/C=C(/C)C(=O)O)CC[C@@]23C)[C@@]1(C)CCC(=O)O (stereo partly specified)
growth inhibition [1]: 15.6%
growth inhibition [2]: -4.95%
growth inhibition [3]: -0.85%
growth inhibition [4]: 14.4%
growth inhibition [5]: 4.05%
growth inhibition [6]: -63.2%

CCOc1ccc(N=Nc2c(C)nc(N)nc2-c2ccccc2)cc1
growth inhibition [1]: 20.1%
growth inhibition [2]: -14.7%
growth inhibition [3]: 4.1%
growth inhibition [4]: -4.75%
growth inhibition [5]: 35.4%
growth inhibition [6]: 24.4%

NC(N)=Nc1ccc(Sc2ccc(N=C(N)N)cc2)cc1
growth inhibition [1]: -15.8%
growth inhibition [2]: -35.5%
growth inhibition [3]: -16.6%
growth inhibition [4]: -19.6%
growth inhibition [5]: -4.65%
growth inhibition [6]: -26.5%

O=C(Nc1ccc(Cl)c(Cl)c1)c1ccc(C(=O)Nc2ccc(Cl)c(Cl)c2)cc1
growth inhibition [1]: 8.35%
growth inhibition [2]: 19.1%
growth inhibition [3]: 25.1%
growth inhibition [4]: -18.9%
growth inhibition [5]: -4.85%
growth inhibition [6]: 30.3%

Nc1ccc(N)c(N)c1
growth inhibition [1]: 26.3%
growth inhibition [2]: 53.1%
growth inhibition [3]: 31.4%
growth inhibition [4]: -31.2%
growth inhibition [5]: -4.9%
growth inhibition [6]: 6.8%

CC(C)(CCCCC(C)(C)C1NC(=O)N1)C1NC(=O)N1
growth inhibition [1]: -42.6%
growth inhibition [2]: -7.4%
growth inhibition [3]: -67.9%
growth inhibition [4]: -46.5%
growth inhibition [5]: -9.1%
growth inhibition [6]: -43.1%

COc1cccc(-c2nsc(=O)o2)c1
growth inhibition [1]: 41.5%
growth inhibition [2]: 23.1%
growth inhibition [3]: 24.3%
growth inhibition [4]: -1.4%
growth inhibition [5]: 52.6%
growth inhibition [6]: 32.6%

CCc1c(Cc2[nH]c(Cc3[nH]c(C=O)c(C)c3CC)c(CC)c2CC)[nH]c(C=O)c1C
growth inhibition [1]: 5.25%
growth inhibition [2]: -7.5%
growth inhibition [3]: -5.85%
growth inhibition [4]: -45.9%
growth inhibition [5]: -0.75%
growth inhibition [6]: -8.75%

CCC1(C)N=C(N)Nc2nc3cc(C)c(C)cc3n21 (stereo unspecified)
growth inhibition [1]: 15.2%
growth inhibition [2]: 17.7%
growth inhibition [3]: 25.1%
growth inhibition [4]: 7.05%
growth inhibition [5]: 19.9%
growth inhibition [6]: 21.4%

NC(=O)c1csc([C@@H](O)Cc2ccccc2)n1
growth inhibition [1]: -2.25%
growth inhibition [2]: 3.5%
growth inhibition [3]: 7.5%
growth inhibition [4]: -7.7%
growth inhibition [5]: 8.35%
growth inhibition [6]: 7.95%

O=C(O)c1nc(N=Nc2ccc(S(=O)(=O)O)cc2)[nH]c1C(=O)O
growth inhibition [1]: 25.1%
growth inhibition [2]: -4.85%
growth inhibition [3]: 9.8%
growth inhibition [4]: -30.7%
growth inhibition [5]: -2%
growth inhibition [6]: 21.2%

Cc1c2oc3c(C)ccc(C(=O)NCCc4ccccn4)c3nc-2c(C(=O)NCCc2ccccn2)c(N)c1=O
growth inhibition [1]: 5.9%
growth inhibition [2]: -8.05%
growth inhibition [3]: 4.05%
growth inhibition [4]: 4.9%
growth inhibition [5]: -5.45%
growth inhibition [6]: -6.9%

C=CCCCCCCCCC(=O)OCC(C)C
growth inhibition [1]: 11.3%
growth inhibition [2]: 22.4%
growth inhibition [3]: 15.9%
growth inhibition [4]: -27.2%
growth inhibition [5]: -24.1%
growth inhibition [6]: 17.4%

CC1CN=C(N(Cc2ccc(F)cc2)C(=O)Nc2ccc(Cl)cc2)S1 (stereo unspecified)
growth inhibition [1]: -35.5%
growth inhibition [2]: -8.95%
growth inhibition [3]: -41.5%
growth inhibition [4]: 1.6%
growth inhibition [5]: 7.7%
growth inhibition [6]: -34.3%

C[N+](C)(C)CCCCCC[N+](C)(C)C
growth inhibition [1]: -31.8%
growth inhibition [2]: -15.6%
growth inhibition [3]: -22.9%
growth inhibition [4]: -14.2%
growth inhibition [5]: -31.7%
growth inhibition [6]: -30.2%

CCN1c2ccccc2CC(CCN(C)Cc2ccccc2)(C(N)=O)c2ccccc21 (stereo unspecified)
growth inhibition [1]: 26.1%
growth inhibition [2]: -1.15%
growth inhibition [3]: -7.7%
growth inhibition [4]: 7.45%
growth inhibition [5]: 5.3%
growth inhibition [6]: -6.05%

CS(=O)(=O)C(c1nc2n(c1O)C(=N)N=N2)c1nc2n(c1O)C(=N)N=N2 (stereo unspecified)
growth inhibition [1]: -3.2%
growth inhibition [2]: 12.1%
growth inhibition [3]: -6.15%
growth inhibition [4]: -17.1%
growth inhibition [5]: -5.2%
growth inhibition [6]: 9.8%

CCCc1cc(C(=O)N/N=C/c2ccc([N+](=O)[O-])cc2)c2ccccc2n1
growth inhibition [1]: -28.3%
growth inhibition [2]: -3.2%
growth inhibition [3]: 0.1%
growth inhibition [4]: -40.5%
growth inhibition [5]: 9.5%
growth inhibition [6]: -2.8%

O=C(CSc1nnc(-c2ccccc2NC(=O)C(F)(F)F)c(=O)[nH]1)NC(=O)Nc1ccccc1
growth inhibition [1]: 31.7%
growth inhibition [2]: -28.8%
growth inhibition [3]: 11.7%
growth inhibition [4]: 16.3%
growth inhibition [5]: -8.35%
growth inhibition [6]: 23.9%

Brc1cccc(Br)n1
growth inhibition [1]: -6.45%
growth inhibition [2]: -6.15%
growth inhibition [3]: -7.55%
growth inhibition [4]: 7.4%
growth inhibition [5]: 2.1%
growth inhibition [6]: 4.05%

O=C1c2ccccc2C(=O)C1(O)c1c[nH]c2ccccc12
growth inhibition [1]: -1.55%
growth inhibition [2]: 12.1%
growth inhibition [3]: 4.25%
growth inhibition [4]: 6.85%
growth inhibition [5]: -18%
growth inhibition [6]: 23.6%

O=C(O)/C=C/C(=O)Nc1ccccc1Cl
growth inhibition [1]: 10.4%
growth inhibition [2]: 29.6%
growth inhibition [3]: 48.9%
growth inhibition [4]: 0%
growth inhibition [5]: 42.2%
growth inhibition [6]: 21%

COc1ccc(COC(=O)NC2CCCCC2)cc1OC
growth inhibition [1]: 2.5%
growth inhibition [2]: 19.9%
growth inhibition [3]: 25.1%
growth inhibition [4]: -9.95%
growth inhibition [5]: 37%
growth inhibition [6]: 45.9%

CCOC(=O)CCC(=O)C(=O)OCC
growth inhibition [1]: 13.1%
growth inhibition [2]: -24.8%
growth inhibition [3]: 13.2%
growth inhibition [4]: 20.9%
growth inhibition [5]: 1.4%
growth inhibition [6]: 20.1%

CCOC(=O)c1ncc(Cl)cc1NC(=O)CC(=O)Nc1cc(Cl)cnc1C(=O)OCC
growth inhibition [1]: 59.8%
growth inhibition [2]: -8%
growth inhibition [3]: 32.5%
growth inhibition [4]: -31.1%
growth inhibition [5]: 1.1%
growth inhibition [6]: 20.3%

COc1cc2c(c(OC)c1OC)-c1ccc(OC)c(=O)cc1C(NC(=O)c1ccc(N=[N+]=[N-])cc1)CC2 (stereo unspecified)
growth inhibition [1]: 51.4%
growth inhibition [2]: 74.8% (active)
growth inhibition [3]: 8.5%
growth inhibition [4]: -4.7%
growth inhibition [5]: -4.6%
growth inhibition [6]: 87.3% (active)

CC(=O)CCc1cccc([N+](=O)[O-])c1
growth inhibition [1]: -17.6%
growth inhibition [2]: -5.1%
growth inhibition [3]: -14.5%
growth inhibition [4]: -6.85%
growth inhibition [5]: -0.15%
growth inhibition [6]: -7.25%
